Our source for the z-score and composite z-score values is PubChem BioAssay.

The source made the active and inactive calls. Unless noted, how the calls were made is not given here.

Assay [1] can be described thus: HepG2 liver cancer cell viability effects, profiling panel, resazurin fluorescence, 24 h, PK04 Diversity Set (AID 1172). Further: test concentration not given here. The note with it: higher = more signal. A general note: The colour change of resazurin is a common sign of viable cells or microbes.
Assay [2] is described as follows: basal S. cerevisiae growth modulation, no modifier, primary screen, OD600, strain BY4716, 24 h, basal condition (AID 1173). The note with it: OD600, 24 h, higher = more signal, called active from +8 up or from −8 down.
A short description of assay [3]: MM1S myeloma cell viability, profiling panel, resazurin fluorescence, basal, 24 h, PK04 Diversity Set (AID 1174).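 Further: MM1S multiple myeloma cell line; test concentration not given here.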 The note with it: higher = more signal, called active from +8 up or from −8 down.
In assay [4] the target is Dihydroorotate dehydrogenase (quinone), mitochondrial (Plasmodium falciparum (isolate 3D7)) (UniProt Q08210). Nature of the assay: PfDHODH enzyme inhibitors, primary screen, biochemical, C-terminal His tag, absorbance 600 nm (AID 1175).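 Further: recombinant parasite enzyme with a five histidine tag at its C terminus; test concentration not given here.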 To be noted: DCIP absorbance 600 nm, higher = more signal, called active from +8 up or from −8 down.
Assay [5] is described as follows: P. aeruginosa biofilm formation inhibitors, primary screen, strain PAO1, LB-PBS medium, absorbance 600 nm (AID 1176). Further: test concentration not given here. The note with it: P. aeruginosa PAO1 growth/biofilm, A600, 12 h; higher = more signal.
Assay [6] can be described thus: S. cerevisiae RM11-1a growth modifiers, primary screen, strain RM11-1a, OD600, basal, 24 h (AID 1177).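 Further: cultures grown under basal conditions with no added stressor; test concentration not given here.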 To be noted: OD600, 24 h, higher = more signal, called active from +8 up or from −8 down.
Assay [7] can be described thus: E. coli acrAB mutant growth effects, primary screen, E. coli filamentation inducers, strain DRC39, OD650, 24 h (AID 1178).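 Further: growth measured as culture turbidity by optical density at 650 nm; test concentration not given here.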 To be noted: higher = more signal, called active from +8 up or from −8 down.
The nature of assay [8]: E. coli acrAB mutant growth effects, primary screen, E. coli filamentation inducers, strain DRC39, OD650, 48 h (AID 1179).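 Further: screen aims at cell division blockers that make cells filament.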 The note with it: E. coli DRC39 delta-acrAB growth, higher = more signal, called active from +8 up or from −8 down.
Assay [9] can be described thus: RPMI8226 myeloma cell viability, profiling panel, resazurin fluorescence, basal, 24 h, PK04 Diversity Set (AID 1180).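 Further: RPMI8826 multiple myeloma cell line at 5000 cells per well; test concentration not given here.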 To be noted: higher = more signal.
The target of assay [10] is E3 ubiquitin-protein ligase XIAP (Homo sapiens) (UniProt P98170). Put plainly: XIAP binders, primary screen, biophysical, small-molecule microarray, fluorescence 635 nm (AID 1181).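 Further: score merges 667 nm emission and signal to noise over triplicate slides.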 To be noted: small-molecule microarray binding, higher = more signal.
Sequence of E3 ubiquitin-protein ligase XIAP (Homo sapiens) (P98170 whole entry, looked up): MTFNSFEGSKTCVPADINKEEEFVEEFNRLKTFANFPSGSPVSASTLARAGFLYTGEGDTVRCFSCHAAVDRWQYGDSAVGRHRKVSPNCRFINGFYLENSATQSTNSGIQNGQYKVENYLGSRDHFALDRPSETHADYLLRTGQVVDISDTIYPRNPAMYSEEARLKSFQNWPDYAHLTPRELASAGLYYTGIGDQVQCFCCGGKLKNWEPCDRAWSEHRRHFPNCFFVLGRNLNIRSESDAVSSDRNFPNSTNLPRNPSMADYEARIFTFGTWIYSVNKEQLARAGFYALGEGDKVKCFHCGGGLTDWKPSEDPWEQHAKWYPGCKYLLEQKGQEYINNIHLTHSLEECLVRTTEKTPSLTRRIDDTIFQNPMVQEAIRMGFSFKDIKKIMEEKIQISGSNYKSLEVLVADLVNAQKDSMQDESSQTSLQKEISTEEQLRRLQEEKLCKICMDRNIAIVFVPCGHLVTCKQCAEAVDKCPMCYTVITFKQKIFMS

Sequence of Dihydroorotate dehydrogenase (quinone), mitochondrial (Plasmodium falciparum (isolate 3D7)) (Q08210 whole entry, looked up): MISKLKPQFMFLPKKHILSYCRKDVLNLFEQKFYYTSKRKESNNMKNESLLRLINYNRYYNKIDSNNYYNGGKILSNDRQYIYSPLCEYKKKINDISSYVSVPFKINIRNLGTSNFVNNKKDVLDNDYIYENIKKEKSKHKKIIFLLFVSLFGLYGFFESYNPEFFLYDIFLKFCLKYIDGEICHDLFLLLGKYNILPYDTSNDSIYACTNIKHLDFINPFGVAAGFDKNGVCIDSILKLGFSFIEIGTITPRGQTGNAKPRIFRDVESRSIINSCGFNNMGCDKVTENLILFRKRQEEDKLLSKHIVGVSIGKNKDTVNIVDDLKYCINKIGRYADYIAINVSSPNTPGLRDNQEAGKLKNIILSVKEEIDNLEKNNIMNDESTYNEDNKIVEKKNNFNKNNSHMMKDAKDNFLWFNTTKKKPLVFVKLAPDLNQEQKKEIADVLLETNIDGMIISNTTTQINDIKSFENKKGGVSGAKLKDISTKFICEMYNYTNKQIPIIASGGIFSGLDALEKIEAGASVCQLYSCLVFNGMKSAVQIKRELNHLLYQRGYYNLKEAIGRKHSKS

Regarding `O=C(NCCC[N+]1=CC=NC1c1ccccc1)N1CCCc2nc(-c3ccc(Br)cc3)ccc21` (stereo not given), the z-score is 0.0392 in assay [1]; -2.72 (inactive) in [2]; -1.04 (inactive) in [3]; 0.508 (inactive) in [5]; 1.6 (inactive) in assay [6]; 1.11 (inactive) in assay [7]. For the same compound, the z-score is -0.493 (inactive) in [8] and -0.29 in assay [9]. Besides, the composite z-score was 1.01 (inactive) in assay [4] and -0.105 in assay [10].

With `Cc1cc(C)c(-c2cc([C@H](C)ON=C[C@@H](C)[C@H](OCc3ccccc3)C(C)C)on2)c(C)c1`, the z-score in assay [1] is -0.811; in assay [2], 0.462 (inactive); in assay [3], -0.258 (inactive); in assay [5], -0.23 (inactive); in assay [6], 0.255 (inactive); in [7] it was 0.262 (inactive). In addition, the z-score is 0.336 (inactive) in [8] and -0.522 in assay [9]. Further, the composite z-score in [4] was -0.382 (inactive); in assay [10], 0.02.

`CC(CCN1CCc2nc(-c3ccccc3)c(-c3ccccc3)cc2C1)=NO[C@@H](C)c1cc(-c2c(C)cc(C)cc2C)no1`: the z-score was -0.377 in [1]; -1.7 (inactive) in [2]; 0.553 (inactive) in assay [3]; -0.634 (inactive) in assay [5]; -0.482 (inactive) in [6]; -1.04 (inactive) in assay [7]. Also, the values for the z-score in assay [8] and in [9] were -1.01 (inactive) and 0.812, respectively. Also, the composite z-score in assay [4] is -2.15 (inactive); in assay [10], -0.209.

On to `COc1ccc(-c2cnnc(CCCn3ccnc3-c3ccccc3)n2)cc1`, for which the z-score is -1.18 in assay [1]; -0.72 (inactive) in assay [2]; -0.891 (inactive) in [3]; 1.17 (inactive) in [5]; -0.252 (inactive) in assay [6]; -0.867 (inactive) in assay [7]. In addition, the z-score was -0.634 (inactive) in assay [8] and -1.38 in assay [9]. In addition, the values for the composite z-score in assay [4] and in assay [10] were 0.552 (inactive) and -0.0143, respectively.

On to `CCOC(=O)[C@H](Cc1ccccc1)NC(=O)CCC1CC(OC(=O)NCc2cccc3ccccc23)CC2(CCCC(COC(=O)NCc3ccc4c(c3)OCO4)O2)O1` (stereo not given in full), for which the z-score in assay [1] is -0.0973; in assay [2], -0.552 (inactive); in [3], -0.082 (inactive); in assay [5] it was -0.373 (inactive); in assay [6], -0.131 (inactive); in [7], 1.56 (inactive). Further, the z-score was 1.41 (inactive) in assay [8] and 0.922 in assay [9]. The composite z-score in assay [4] is -0.929 (inactive); in [10], -0.209.

In the case of `COC(=O)[C@@H]1CC[C@H](C)[C@@H](c2ccc(Br)cc2)N1C[C@@H](O)CN=[N+]=[N-]`, the z-score in assay [1] was -0.36; in assay [2] it was -11.9 (active); in assay [3] it was 0.506 (inactive); in assay [5], 0.733 (inactive); in assay [6] it was -0.492 (inactive); in [7] it was -1.47 (inactive). Besides, the z-score in assay [8] was -2.14 (inactive); in assay [9] it was -0.0718. Moreover, the composite z-score was -3.04 (inactive) in assay [4] and -0.0118 in assay [10].

For the compound `CO[C@@H]1COC(=O)CC=C[C@H](C)[C@H](OC)COC(=O)[C@@H]2CCCN2C(=O)CC=C[C@H]1C`, the z-score in assay [1] was -0.144; in [2] it was -1.17 (inactive); in assay [3], 0.918 (inactive); in assay [5] it was -1.33 (inactive); in assay [6], -0.203 (inactive); in [7], 0.422 (inactive). Besides, the z-score in [8] is -0.0617 (inactive); in assay [9] it was 0.306. Besides, the values for the composite z-score in assay [4] and in [10] were -0.222 (inactive) and -0.02, respectively.

Consider `O=C1[C@H]2[C@H]3[C@H](O)[C@H](O)CC(=NOCc4ccccc4)[C@@H]3CC[C@H]2C(=O)N1c1cccc(Oc2ccccc2)c1`, for which the z-score in assay [1] is 0.363; in assay [2], 0.204 (inactive); in assay [3], -0.857 (inactive); in assay [5] it was 0.741 (inactive); in assay [6], 0.056 (inactive); in assay [7] it was 0.796 (inactive). The z-score was 1.4 (inactive) in [8] and 0.173 in assay [9]. The composite z-score in assay [4] is -0.0818 (inactive); in [10] it was -0.15.

For `CC1(C)O[C@H]2OC([C@H](O)CON3C(=O)c4ccccc4C3=O)[C@H](O)[C@H]2O1` (stereo not given in full), the z-score was 0.109 in assay [1]; 0.457 (inactive) in [2]; -0.409 (inactive) in assay [3]; -0.151 (inactive) in [5]; -0.854 (inactive) in assay [6]; 0.345 (inactive) in [7]. For the same compound, the results for the z-score in assay [8] and in assay [9] were 0.209 (inactive) and 0.0738, respectively. Besides, the composite z-score in assay [4] is -0.559 (inactive); in assay [10], -0.261.

For `O=C1[C@H]2CCn3c(=O)n(Cc4cc5c(cc4Cl)OCO5)c(=O)n3[C@H]2[C@H](O)[C@@H]2O[C@H]12`, the z-score in [1] is -0.581; in assay [2], -0.0756 (inactive); in assay [3] it was -1.3 (inactive); in assay [5] it was -0.838 (inactive); in [6], 0.533 (inactive); in assay [7] it was 0.552 (inactive). The z-score is 0.669 (inactive) in assay [8] and -1.3 in [9]. For the same compound, the composite z-score in assay [4] is -0.877 (inactive); in [10], -0.146.

`CC(CCN1CCCCc2nc(C)c(C)cc21)=NO[C@@H](C)c1cc(-c2c(C)cc(C)cc2C)no1`: the z-score in assay [1] was 1.18; in assay [2], -6.11 (inactive); in assay [3], 0.862 (inactive); in [5], -0.467 (inactive); in [6], -0.62 (inactive); in assay [7], 0.777 (inactive). Besides, the z-score is 0.935 (inactive) in assay [8] and 1.51 in [9]. For the same compound, the figures for the composite z-score in assay [4] and in [10] were -0.525 (inactive) and 0.626, respectively.

In the case of `COc1ccc(COC(=O)NN=C2C[C@@H](O)[C@@H](O)[C@@H]3[C@@H]4C(=O)N(C[C@@H]5CCCO5)C(=O)[C@@H]4CC[C@H]23)cc1`, the z-score in assay [1] was -0.161; in assay [2], 1.29 (inactive); in [3] it was 0.0829 (inactive); in [5], -0.0485 (inactive); in [6], 0.293 (inactive); in [7], 0.16 (inactive). For the same compound, the z-score was 0.0875 (inactive) in [8] and -0.631 in assay [9]. In addition, the composite z-score in [4] was -0.395 (inactive); in [10], 0.0679.
